{
  "source": "PubChem BioAssay (NCATS)",
  "note": "Results filed as inconclusive are left out. Entries that show only a call come without a potency. Active and inactive are the calls of the source. The call rests on the fitted dose curve; in most records, active means well fitted inhibition curve with a large enough effect; inconclusive means small, poorly fitted or top-dose-only effect; inactive means no such curve, though single readings can be large or run the other way.",
  "data": [
    {"assay": "Primary qHTS for inhibitors of nuclear receptor binding SET domain protein 2 (NSD2) in an RCH-ACV wild type WT cells (2C) (AID 1645877); further: nearly all actives have a fitted effect of over 70% in size", "details": "RCH-ACV NSD2 WT (2C) viability, CellTiter-Glo, 72 h; series mostly up to 44.9 µM", "values": [
      {"compound": "Cc1c(Cc2ccc3ccccc3n2)c2cc(F)ccc2n1CC(=O)O", "Potency": "inactive"},
      {"compound": "CC(=O)NC(Cc1c[nH]c2ccccc(=O)c12)C(=O)O", "note": "(stereo not drawn)", "Potency": "inactive"},
      {"compound": "COc1ccc(CC(NC(C)=O)C(=O)O)cc1", "note": "(stereo not drawn)", "Potency": "inactive"}
    ]}
  ]
}
